Assay outcomes deposited in PubChem BioAssay by National Center for Advancing Translational Sciences (NCATS).
Sampled rows, rich in hits. Any-hit rate of the full collection: about 7.9%.
FMDV inh = foot and mouth disease virus antiviral activity | FMDV antiviral cell-based qHTS | Potency, µM (doses to about 57.9 µM), without a hit: at the top dose activity change, negative = inhibition, hits mostly inhibitors | 1.2% of 410,000 active | AID 1159524; calls by dose curve; tested in HEK293T cells; note: read-out not given here; potency is the fitted concentration of half-maximal effect; nearly all actives have a fitted effect of over 45% in size
HCV inhibitor = inhibitors of hepatitis C virus infection; Huh7.5.1 HCVcc-Cre infection, luciferase reporter, 44 h; Potency, µM (titrated, usually from 41.8 µM), for the others: top-dose activity change, negative = inhibition, actives largely listed as inhibitors; 3.4% of 340,000 active; AID 651820; active = well fitted inhibition curve with a large enough effect; inconclusive = small, poorly fitted or top-dose-only effect, or another doubt; inactive = no such curve, though single readings can be large or run the other way; note: potency is the fitted concentration of half-maximal effect
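After 44 h co-culture of compound, cells and HCVcc-Cre (~0.5 moi), substrate is added for 15 min at room temperature and luciferase measured over 15 sec. Cells were seeded at 1,000/well and pre-cultured 4 h.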
Lassa entry inh = blocks Lassa virus binding to or entry into cells; Lassa virus pseudotype entry inhibition, cell reporter; Potency, µM (doses to about 37.9 µM), without a hit: at the highest dose activity change, negative = inhibition, actives largely listed as inhibitors; 1.2% of 300,000 active; AID 540256; calls by dose curve; tested in HEK293 cells; note: potency is the fitted concentration of half-maximal effect; nearly all actives have a fitted effect of over 50% in size
HCMV antiviral = human cytomegalovirus inhibition. HFF cells, HCMV-luciferase reporter, 72 h; stronger effect = lower value. activity change, negative = inhibition, % at 57.5 µM. 4.5% of 410,000 active. AID 1259415; in the data active = activity change below about -60%; inconclusive = no clear call, values can overlap the other calls; inactive = above about -39%
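Compounds were evaluated in HFFs infected with an HCMV luciferase reporter virus (MOI 1 PFU/cell). Luciferase in lysates collected 72 h post infection served as the replication measure.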
Marburg entry inh = Marburg virus entry inhibition | Marburg virus pseudotyped entry inhibition, cell reporter | Potency, µM (highest dose often 37.8 µM), for the others: at the top dose activity change, negative = inhibition, most hits filed as inhibitors | 1.8% of 300,000 active | AID 540276; calls by dose curve; tested in HEK293 cells; note: potency is the fitted concentration of half-maximal effect
* hit, by the source's call; ? = inconclusive; / = not tested or not shown; [ ] = another dose, or the depositor's remark. % is set by controls: 0 for no effect and ±100 for the full control effect.

SMILES | FMDV inh | HCV inhibitor | Lassa entry inh | HCMV antiviral | Marburg entry inh
Cc1c(Cl)cccc1NC(=S)NCCc1ccccn1 | -5% | -9% | -28% | -69* | 2%[14.2 µM]
Cc1cccc(N2CCN(C(=O)C3(S(=O)(=O)c4ccc(Cl)cc4)CC3)CC2)c1C | -15% | ? | / | ? | /
COc1ccc(NC(=O)CSc2nnc(NC(=O)NC3CCCCC3)s2)cc1OC | 38% | / | -2%[46.1 µM] | ? | /
Cc1noc(C)c1COC(=O)c1cc(C)n(-c2ccccc2)c1C | -4% | 10µM* | -51% | 103 | -29%
CC(C)=CCCC(C)CN1CCC(N2CCC(C(=O)N3CCCC3)CC2)CC1 (stereo not drawn) | ? | 2.5µM* | / | ? | /
CCC(C)NCC(=O)Nc1cc(S(=O)(=O)N(CC)c2ccccc2)ccc1Cl (stereo not drawn) | 0% | ? | ? | ? | 21µM*
CCCN(CCC)CCCNc1ccc(C(=O)Nc2cccc(OC)c2)cc1[N+](=O)[O-] | -13% | ? | -19% | ? | ?
O=[N+]([O-])c1cc(-c2nc(-c3ccncc3)no2)ccc1NCc1ccccc1 | 4% | / | -29%[46.1 µM] | 1 | 19%[46.1 µM]
COc1ccc(C(=O)Oc2cccc(Nc3ncnc4ccccc34)c2)cc1OC | 20µM* | ? | ? | -18 | ?
CCCCN1C(=O)CN(C2CCCCCC2)C(=O)C1c1ccc(OCCC)c(OC)c1 (stereo not drawn) | -15% | / | 8%[46.1 µM] | -15 | /
CC1CN(C(=O)c2cccc(COc3ccccc3Cl)c2)CC(C)O1 (stereo not drawn) | -5% | 11% | 0%[46.1 µM] | 88 | ?
Cn1cc(C(=O)N/N=C/c2c(O)ccc3ccccc23)ccc1=O | -7% | 4.5µM* | / | -99* | /
COc1ccc(C(=O)Nc2ccc3c(c2)CCCN3C(=O)c2cccs2)c(OC)c1 | ? | -18% | ? | ? | /
COc1ccc(CNc2ncnc3ccc(-c4cccc(C#N)c4)cc23)c(OC)c1 | -22% | / | / | / | /
CC(C)NC(=O)CCCN1C(=O)CCn2nc(-c3cccn3C)cc21 | 23% | / | ? | 15 | /
Oc1[nH]c(N=C2N=c3ccccc3=N2)c2ccccc12 | 10% | -26% | ? | -97* | ?
COc1ccc(Cn2c(C(=O)O)c(CNCC(C)c3ccccc3)c3ccc(OC)cc32)cc1 (stereo not drawn) | 0% | / | -19%[46.1 µM] | -21 | /
Nc1nc(SCc2ccc(Br)cc2)c2ncn(C3OC(CO)C(O)C3O)c2n1 (stereo not drawn) | 19% | -13% | 4%[46.1 µM] | -61* | -3%[46.1 µM]
COc1ccc2c3c(n(C)c2c1)[C@@H](CO)N(Cc1cc(F)ccc1F)CC31CN(C(C)=O)C1 | / | / | / | -36 | /
CCC(C)c1ccc(C2C3=C(Nc4nc(N)[nH]c(=O)c42)c2ccccc2C3=O)cc1 (stereo not drawn) | 11% | 7.9µM* | / | -65* | /
COc1ccc(C2=NS(=O)(=O)N(C)C(C(=O)Nc3ccc4c(c3)OCO4)=C2)cc1OC | ? | 13µM* | / | 9 | /
CCOC(=O)Cn1c(=O)cc(-c2ccccc2)c2c(C)nn(C)c21 | -8% | / | -21%[46.1 µM] | 8 | /
O=C(NCc1nnc2n1CCN(Cc1cc(F)cc(F)c1)CC2)c1cccc(F)c1 | 2% | / | / | / | /
CN(C)c1ccc(NS(=O)(=O)c2ccc(-c3csnn3)cc2)cc1 | 6% | ? | ? | -65* | ?
Oc1ccc(/C=N/n2c3ccccc3c3ccccc32)cc1 | -22% | 10µM* | -11% | 2 | -4%
SMILES | FMDV inh | HCV inhibitor | Lassa entry inh | HCMV antiviral | Marburg entry inh
O=C(/C=C/c1cccc([N+](=O)[O-])c1)n1cnc2ccccc21 | 14µM* | ? | ? | -99* | ?
CC1(C)CC(=O)C(C=NCCN2CCN(CCc3ccccc3)CC2)=C(O)C1 | -16% | 11µM* | -9% | 31 | ?
CCn1c(COc2cc(C)cc(C)c2)nnc1SCC(=O)N1CCN(c2ccccc2)CC1 | ? | ? | -19% | ? | -4%
COc1ccccc1NC(=O)Cn1c(=O)n(CCCCCC(=O)NCc2ccccc2)c(=O)c2sccc21 | -30% | / | -30%[46.1 µM] | -14 | 4%[46.1 µM]
CCOC(=O)OC[C@H]1O[C@H](C#Cc2ccc(C)cc2C)C=C[C@@H]1OC(=O)OCC | / | / | / | / | 4%[14.2 µM]
COc1ccc(OC)c(CCNC(=O)Cc2ccc(NC(=O)C3=C(C)OCCS3)cc2)c1 | 17% | / | / | -19 | /
